# Assay outcomes as filed in PubChem BioAssay.
# RBX1-CUL1 inh = inhibitors of human ROC1-CUL1 ubiquitin ligase activity | inhibition, % at 10 µM | hit rate 0.6% among 140,000 | P62877+Q13616 | in vitro K48 di-Ub FRET, acceptor:donor ratio, 45 min; in the data active = inhibition above about 25%
# Target sequence (P62877 whole entry, looked up): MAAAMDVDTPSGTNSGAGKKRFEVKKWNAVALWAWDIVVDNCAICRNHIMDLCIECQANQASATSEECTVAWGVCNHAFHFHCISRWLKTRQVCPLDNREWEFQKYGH
# Target sequence (Q13616 whole entry, looked up): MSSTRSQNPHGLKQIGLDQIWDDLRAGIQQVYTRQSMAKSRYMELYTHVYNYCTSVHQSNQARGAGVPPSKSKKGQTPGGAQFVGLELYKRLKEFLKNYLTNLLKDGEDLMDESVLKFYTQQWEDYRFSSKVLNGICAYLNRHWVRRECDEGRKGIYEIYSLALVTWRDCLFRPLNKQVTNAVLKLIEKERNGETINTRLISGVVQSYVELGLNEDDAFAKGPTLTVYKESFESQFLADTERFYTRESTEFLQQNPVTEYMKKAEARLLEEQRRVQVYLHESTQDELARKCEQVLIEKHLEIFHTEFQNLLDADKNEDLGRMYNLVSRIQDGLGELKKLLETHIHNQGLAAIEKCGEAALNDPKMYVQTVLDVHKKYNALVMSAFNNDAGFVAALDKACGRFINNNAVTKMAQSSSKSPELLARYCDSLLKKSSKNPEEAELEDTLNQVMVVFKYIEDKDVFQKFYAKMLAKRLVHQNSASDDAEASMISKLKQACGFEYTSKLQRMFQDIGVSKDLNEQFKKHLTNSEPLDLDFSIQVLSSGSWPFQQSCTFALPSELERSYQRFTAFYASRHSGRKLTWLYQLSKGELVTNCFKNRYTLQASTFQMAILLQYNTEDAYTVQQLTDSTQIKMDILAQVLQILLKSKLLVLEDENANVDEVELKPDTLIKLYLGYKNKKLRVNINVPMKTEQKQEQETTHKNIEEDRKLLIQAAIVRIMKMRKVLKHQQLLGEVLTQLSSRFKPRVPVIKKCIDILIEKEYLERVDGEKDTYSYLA
# Numbers without * were called inactive. The sample as a whole holds a higher share of hits than the screen did.
SMILES,RBX1-CUL1 inh
COC(=O)CN1C(=O)S/C(=C/c2cc(Br)c(Sc3ccc(Cl)cc3)o2)C1=O,4
COc1ccc2c(c1)Cc1sc(NC(=O)c3cccc(F)c3)nc1-2,13
CO[C@H]1[C@H](NC(=O)COc2ccccc2)c2ccccc2C12CCN(C(=O)c1snnc1C)CC2,7
CCOc1ccc(NC(=S)NCCCO)cc1,8
CCc1n[nH]c2c1CN(C(=O)c1c(C)cc(=O)oc1C)CC2,2
Cc1cc2ncc(N=Nc3ccccc3)c(-c3cccs3)n2n1,8
CC(=O)N1c2ccccc2C2(O)N=C(C)SC12 (stereo unspecified),44*
O=C(O)CC(Cc1ccc(Cl)cc1)C(=O)Nc1ccc(I)cc1 (stereo unspecified),11
O=C1NN(c2cccc(F)c2)C(=O)/C1=C\c1ccccc1,-2
CC(C)(C)C1=NN2C(=Nc3sc(C(C)(C)C)n[n+]3C2c2ccccc2O)S1 (stereo unspecified),-1
COc1cccc(N2C(=O)/C(=C/c3ccc(O)cc3)SC2=S)c1,8
O=C1NN(c2ccc(Cl)cc2)C(=O)/C1=C\c1ccc(F)cc1,38*
CCOC(=O)c1nn(-c2ccccc2C(=O)O)c(=O)c2c(N)sc(Br)c12,33*
Cc1cccc2c1OC(=O)C(C(c1ccc(Cl)cc1)C1C(=O)Oc3c(C)cccc3C1=O)C2=O (stereo unspecified),78*
OCCN1c2ccccc2CCc2ccccc21,-2
O=C1CC(=Nc2cccc3cc(S(=O)(=O)O)ccc23)c2ccccc2C1=O,80*
CCCCCCCC1=NN2C(=N)/C(=C/c3ccc(-c4ccc(F)cc4)o3)C(=O)N=C2S1,8
COC(=O)c1ccccc1-n1c(C)cc(/C=C2\C(=O)NC(=S)N(c3ccc(OC)cc3)C2=O)c1C,6
CC(=O)Cc1ccccc1/C=C1\OC(=O)c2ccccc21,8
CN1CC=C2C(C#N)C(=N)C(C#N)(C#N)C(c3ccco3)C2C1 (stereo unspecified),-4
O=C1NC(=S)N(c2ccc(Br)cc2)C(=O)/C1=C/c1ccc(F)cc1,0
Cc1cc(C)c2c(c1)N=C(CSCC(=O)Nc1ccccc1Cl)CC2=O,-6
Cc1ccc2c(c1)C(=O)C(C(c1ccc(N(C)C)cc1)C1C(=O)Oc3ccc(C)cc3C1=O)C(=O)O2 (stereo unspecified),-6
COc1cc2oc(=O)cc(C)c2c(OC)c1OC(C)=O,1
Cc1ccc(Cl)cc1NC(=O)CCN1C(=O)c2ccccc2C1=O,2
SMILES,RBX1-CUL1 inh
O=C1NN(c2ccccc2)C(=O)/C1=C/c1ccc(OCc2ccc(Cl)c(Cl)c2)cc1,-13
CC(=O)NCCC(=O)NC1CCCN(C2CCCCCC2)C1 (stereo unspecified),4
O=[N+]([O-])c1ccc2c(c1)C=Cc1ccccc1S2,2
OCNc1nc2c3ccccc3nc(CCN3CCCCC3)n2n1,46*
CCN(CC)c1ccc(N=c2ssc3c2-c2ccccc2NC3(C)C)cc1,-10
Cc1ccccc1N1CCN(C2CCCN(C(=O)Cn3cnc4ccccc4c3=O)C2)CC1 (stereo unspecified),4
COc1cc(/C=C2\C(=O)NN(c3ccccc3)C2=O)cc(Br)c1OCCCOc1cccc(C)c1,45*
COc1ccc2c(c1)C(=O)Cc1ccccc1O2,67*
COC(=O)[C@H]1O[C@H](c2ccccc2)O[C@H]1c1ccccc1,2
COc1ccc2nc(Cl)c(-c3nnc4c(Cl)nc5ccccc5n34)cc2c1,-9
Cc1ccc(-n2nnc(C(=O)N(C)C3CCS(=O)(=O)C3)c2C)cc1C (stereo unspecified),8
COc1ccccc1NS(=O)(=O)c1ccc(Oc2ccccc2C)cc1,-3
Cc1cc(F)ccc1NC(=O)CCC1CCCN(C(=O)CN2CCCC2=O)C1 (stereo unspecified),3
COc1cc(/C=C/c2ccc3cccc(OC(C)=O)c3n2)ccc1O,-2
Cc1cc(C=C2C(=O)NC(=S)NC2=O)c(C)n1-c1sc2c(c1C(=O)Nc1ccccc1)CCCC2,-2
CCOc1ccccc1N1C(=O)c2ccc(C(=O)Nc3ccc(Br)cc3C(=O)O)cc2C1=O,-3
NC(=O)CC(C(=O)O)N1C(=O)/C(=C/c2cccc(Br)c2)SC1=S (stereo unspecified),33*
CCOc1cc(-c2ccc3c(c2)OCO3)cc(=Nc2cccc(OC)c2)c2c(C)oc(C)c12,0
CCOC(=O)c1c(NC(=O)c2ccc(C)cc2)sc2c1CCCCC2,-1
CC1C(=NC(=O)CSc2nnc(-c3ccccc3)n2-c2ccccc2)C(=O)N(c2ccccc2)N1C (stereo unspecified),-3
Cc1ccc2c(c1C)N=C(CSc1ccccc1)CC2=O,7
N#C/C(=N/Nc1ccc(Cl)cc1Cl)C(=O)c1ccc(Cl)cc1,-8
Cc1cc(CNC2CCN(c3ccc(C(=O)NCCN4CCOCC4)cc3)CC2)nn1C,-4
COc1ccc(OC)c(C(=O)O)c1N,5
COc1ccc(OC)c2c(OC)c3ccccc3c(OC)c12,52*
SMILES,RBX1-CUL1 inh
Cc1ccc(OCC(=O)NCc2cccnc2)c(C)c1,0
COc1ccc2[nH]c3c(c2c1)CCNC3c1ccccc1Cl (stereo unspecified),-1
CC(=O)Oc1c(Br)cc2oc(=O)sc2c1Br,34*
CCOC(=O)c1cc(-c2ccc(C(c3c(C)[nH][nH]c3=O)c3c(C)[nH][nH]c3=O)o2)ccc1Cl,67*
CN1CCN(C(=O)c2c(NC(=O)c3ccccc3)sc3c2CCCC3)CC1,-2
CC(NC(=O)c1nn2c(C(F)(F)F)cc(-c3ccc(Br)cc3)nc2c1Br)c1ccccc1 (stereo unspecified),-4
CCOC(=O)C1=C(C)N=c2s/c(=C\c3ccc(Cl)cc3)c(=O)n2C1c1ccc(C(C)C)cc1 (stereo unspecified),5
COc1ccccc1NC(=O)COc1cccc2ccccc12,0
CC1=NNC(=O)C1N=Nc1c(C)n(C)n(-c2ccccc2)c1=O (stereo unspecified),39*
Cc1ccc(/C=C/c2ccccc2)c2ccccc12,-9
O=C(CSc1nc(-c2ccccc2)cs1)NC1=NN(c2ccccc2)C(=O)C1,-16
CC1=NNc2nc3c(c(=O)n(CCC(C)C)c(=O)n3C)n2C1C (stereo unspecified),1
N#CC1=c2s/c(=C\c3ccccc3C(F)(F)F)c(=O)n2C(=N)C(C#N)C1c1ccccc1C(F)(F)F (stereo unspecified),4
Clc1ccccc1-c1nnc2sc(-c3cccs3)nn12,0
CC(=O)Oc1ccccc1C(=O)Oc1ccccc1,-5
NC(Cc1ccccc1)C(=O)NCCO (stereo unspecified),5
Cn1cc(C(c2cccs2)c2cn(C)c3ccccc23)c2ccccc21,3
COc1ccccc1NC(=O)c1c(NCc2ccc(C)o2)sc2c1CCCCC2,24
COc1ccc(F)c(CN2CCCC(O)(CNC(C)C)C2=O)c1 (stereo unspecified),-3
O=C(Cn1ccnc1)N1CCC(C2CCN(c3ncccn3)CC2)C1 (stereo unspecified),3
CC(C)Oc1ccccc1/C=C1\C(=O)NC(=S)N(c2cccc(F)c2)C1=O,-13
COc1ccccc1/C=C/C(=O)C1C=C(Br)C=C(Br)C(=O)C1=O (stereo unspecified),28*
O=C1N=C(Cc2ccc(Cl)c(Cl)c2)C(=O)N1,-5
COc1ccc(N2CCN(C(=O)COc3ccc(S(=O)(=O)NCCc4ccccc4)cc3)CC2)cc1,11
